Screening results deposited in PubChem by National Center for Advancing Translational Sciences (NCATS).
NS1 function inh: blocks influenza NS1 protein function | 270,000 compounds, 0.4% hits | AID 2326 | Potency, µM (highest dose often 46.1 µM), for the others: at the top dose activity, positive = more growth; calls by dose curve; note: potency is the fitted concentration of half-maximal effect; actives are rising curves; nearly all actives have a fitted effect of over 50% in size
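Compounds were scored for reversing the slow growth caused by influenza A NS1 in S. cerevisiae, measured by optical density at 600 nm. Assay medium contained 2% galactose at pH 6.0; NS1-free yeast of the same strain were the positive control.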
AmpC no deterg: inhibitors of E. coli AmpC beta-lactamase without detergent. P00811. AmpC nitrocefin hydrolysis, absorbance 480 nm, 0.0001% Triton. Potency, µM (doses to about 57.1 µM), for the others: at the highest dose activity change, negative = inhibition, actives largely listed as inhibitors. 330,000 compounds, 0.52% hits. AID 485341;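 note: potency is the fitted concentration of half-maximal effect; plate controls were no compound for no effect and no enzyme for full effect; nearly all actives have a fitted effect of over 20% in size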
Target sequence (P00811 whole entry, looked up): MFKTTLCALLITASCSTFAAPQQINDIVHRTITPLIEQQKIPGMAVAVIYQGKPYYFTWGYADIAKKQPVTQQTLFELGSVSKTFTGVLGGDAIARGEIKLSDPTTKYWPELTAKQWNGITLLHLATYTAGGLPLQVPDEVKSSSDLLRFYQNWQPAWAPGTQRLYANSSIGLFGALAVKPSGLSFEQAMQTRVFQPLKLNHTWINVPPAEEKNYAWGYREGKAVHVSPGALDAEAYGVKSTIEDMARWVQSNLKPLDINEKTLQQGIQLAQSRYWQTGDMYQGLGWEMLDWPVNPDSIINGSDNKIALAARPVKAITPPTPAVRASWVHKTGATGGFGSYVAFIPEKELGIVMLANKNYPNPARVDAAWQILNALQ
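20 mM phosphate pH 7.0 + 0.01% (detergent screen) or 0.0001% Triton X-100; 5.3 nM AmpC reagent; cpd preinc 15 min RT; nitrocefin (800 uM stock) to start; A480 q20 s × 4 min; Activity was normalised to no-enzyme and no-compound control wells.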
AmpC inh detg: AmpC beta-lactamase inhibition with detergent present; AmpC hydrolysis of nitrocefin, absorbance 480 nm, 0.01% Triton; 370,000 compounds, 0.041% hits; Potency, µM (doses to about 114 µM), for inactives: top-dose activity change, negative = inhibition, actives largely listed as inhibitors; P00811;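 note: potency is the fitted concentration of half-maximal effect; 0% = no-compound wells and -100% = no-enzyme wells; nearly all actives have a fitted effect of over 25% in size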
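AmpC (5.3 nM in the dispensed reagent) in 20 mM phosphate pH 7.0 with 0.01% (detergent screen) or 0.0001% Triton X-100 was preincubated with compounds for 15 min at room temperature. Nitrocefin was then added from an 800 uM solution, and hydrolysis was followed at 480 nm.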
CHX counter: counter-screen hit for Shiga toxin inhibitors, cycloheximide | max response, % | 300,000 compounds, 12% hits | cell reporter, cycloheximide protein synthesis inhibition counterscreen | AID 2314; in the data active = max response mostly above about 13%, no sharp cut-off; inactive = mostly below about 14%; note: read at 38.3 µM for the half of the compounds with a filed dose; 0% is about no effect
Shiga inhibitor: inhibitors of Shiga toxin in Vero cells; 290,000 compounds, 9.2% hits; Vero cells, Shiga toxin protein synthesis inhibition reporter; inhibition, % at 38.7 µM; AID 2315; in the data active = inhibition mostly above about 28%, no sharp cut-off; inactive = mostly below about 43%; note: 0% is about no effect
* marks the source's active call; other numbers are inactive results; ? = inconclusive; / = not tested or not shown; + = active, no number; ! = not active in a repeat. Many of the other results were omitted from the sample, so hits are more common in it than they were. Unless noted, calls come from the whole dose curve; as a rule, active = well fitted curve in the direction sought with a large enough effect; inconclusive = small, poorly fitted or top-dose-only effect, or another doubt; inactive = no such curve, though single readings can be large; an effect the other way counts as inactive or inconclusive.

SMILES	NS1 function inh	AmpC no deterg	AmpC inh detg	CHX counter	Shiga inhibitor
Cc1ccc(N=CC=C2OC(C)(C)C(C)(C)O2)cc1	11.1%	66.7%	2.2%	20.1*	66.1*
O=C(CCc1nc2ccccc2[nH]1)Nc1ccc2c(c1)OCO2	-2.1%	-19.1%	-10.9%	19.0*	106.6*
Cc1nn2c(=O)cc(COc3ccc(/C=C(\C#N)C(=O)Nc4ccc(F)cc4)cc3)nc2s1	/	/	8.0%	/	/
CCC(C(=O)Nc1ccc(F)cc1F)n1nc(-c2ccccc2)c2c(c1=O)CCCC2 (stereo not drawn)	/	/	16.2%	/	/
O=C(c1cc(S(=O)(=O)N2CCOCC2)ccc1F)N1CCCc2ccccc21	-7.8%	17.6%	-14.6%	22.4*	27.5
COc1c(OC(C)=O)ccc(/C=C/c2ccc3cccc(OCc4ccccc4)c3n2)c1[N+](=O)[O-]	19.7%	-33.9%	-13.2%	34.8*	52.8*
Cc1ccc(S(=O)(=O)NCCCNS(=O)(=O)c2ccccc2Br)cc1	/	-45.0%	/	/	/
C=CCSc1nc(N)c2c(C)c(C)sc2n1	-12.8%	-14.1%	?	10.7*	28.9
COc1ccc2[nH]c3c(NCCCOC(C)C)ncnc3c2c1	0.1%	-35.4%	-2.5%	43.9*	58.5
O=[N+]([O-])c1cccnc1Oc1ccc(C2SCCS2)cc1	5.3%	-20.8%	-1.3%	57.6*	72.6*
Cc1cc(C)cc(NC(=O)c2ccc(CSc3nnc(C)s3)cc2)c1	11.8%	7.0%	-4.6%	29.2*	79.9*
CCOc1ccc2nc(N3CCC(C(=O)Nc4ccc(Br)cc4F)CC3)sc2c1	/	/	-12.3%	35.3*	172.7*
Cc1nn(C)c(C)c1CCNC(=O)Nc1cccc(Cl)c1C	/	/	8.0%	/	/
O=c1[nH]cnc2scc(-c3ccccc3)c12	-6.6%	-9.9%	1.1%	-2.1	-5.6
COC(=O)[C@H](Cc1ccccc1)NC(=O)c1cc(COc2c(F)cccc2F)on1	10.2%	0.9%	?	51.8*	67.2*
CCc1cccc(NC(=O)C(Cc2ccccc2)NS(=O)(=O)c2ccc3c(c2)c(=O)n(C)c(=O)n3C)c1 (stereo not drawn)	/	/	3.0%	/	/
Cc1ccc(NC(=O)c2cc(C(=O)c3cc(Cl)ccc3O)cn(-c3ccc(C)cc3)c2=O)cc1	23.0%	3.16µM*	-5.6%	-3.5	-8.2
CC(C)NC(=O)c1ccc2c3n(nc2c1)-c1ccc(Cl)cc1CO3	0.6%	16.7%	-7.7%	21.3*	59.6*
COc1ccc(NCc2ccc(OC)c(Cn3ccnc3)c2)c(OC)c1	-41.3%	20.6%	6.8%	1.6	3.9
O=[N+]([O-])c1ccc(N2CCN(c3ccccc3O)CC2)cc1	3.3%	-24.2%	4.0%	-1.0	-2.5
CCN(CC)S(=O)(=O)c1cccc(C(=O)N2CCCc3ccccc32)c1	-4.2%	17.7%	-11.2%	20.5*	37.7*
COc1cccc(Cn2c(SCC(=O)N3CCN(c4ccc(F)cc4)CC3)nc3ccccc32)c1	/	/	-3.7%	/	/
Cn1c(-c2nnn(-c3ccc(F)cc3)n2)cc2ccccc21	-3.6%	-20.2%	9.3%	54.8*	65.1*
Cc1ccc(C(=O)NC(=S)N2CCN(C)CC2)cc1	-0.3%	-19.0%	-12.5%	21.3*	87.6*
Cc1ccc2nc(NC(=O)c3ccccc3F)sc2c1	-8.8%	52.0%	-6.7%	38.7*	82.6*
SMILES	NS1 function inh	AmpC no deterg	AmpC inh detg	CHX counter	Shiga inhibitor
Cc1cc(Cl)c2oc(C(=O)N(C)Cc3cc(C)[nH]n3)c(C)c2c1	-40.2%	147.5%	2.6%	9.8	11.9
Cc1ccc(NC(=S)Nc2cccnc2)c(S(=O)(=O)N2CCCCC2)c1	/	14.1µM*	-14.0%	-2.1	19.3
Cc1ccc(CNC(=O)CSc2ccc(-c3cccs3)nn2)cc1	0.6%	-22.1%	2.6%	0.3	-5.8
Cc1oc(-c2ccc(C(=O)Nc3cccc(C(F)(F)F)c3)cc2)nc1CSc1ccccc1	/	/	1.1%	/	/
CC(=O)c1ccc(N2CCN(S(=O)(=O)c3cc4[nH]c(=O)c(=O)[nH]c4cc3C)CC2)cc1	-4.1%	-28.2%	-9.6%	18.7*	23.9*
CCCC(=O)Nc1ccc2c(c1)nc(CCNC(=O)c1ccccc1)n2C	10.3%	-4.6%	-1.3%	-3.7	-12.3
Cc1ccc(NC(=O)C(=O)NCCN2CCN(S(C)(=O)=O)CC2)cc1C	3.8%	-13.1%	5.3%	-1.7	-11.7
CCc1cccc(OCC2Cn3c(nc4c3c(=O)n(C)c(=O)n4C)O2)c1 (stereo not drawn)	12.4%	37.6%	3.2%	-0.6	19.2
